# Results: the supplement of paper PMC6555819
# Tested on: PXR:RXRa (NR concentration 270 nM, RXRa partner concentration 90 nM)
# Experiment: PBM binding z-score (relative to random genomic background probes); higher = stronger binding; sequences stand for … in GC…GCGATTGACAGCGTAGAATGAAGG
# Summary of the method: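 On custom Agilent 4×180K arrays, double-stranded probes with 34-nt variable regions carried direct-repeat seeds, single-nucleotide variants, half-site ablations or random human genomic background. Ligand-free nuclear receptor dimers were applied for 1 h, and binding was read with antibodies against each partner (one per run). Binding z-scores come from regression-normalized fluorescence, with the random background probes as reference.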
row,Sequence,PBM binding z-score
1,CCGAGTAGGTTACGAGGGGGCATTCAATGCGAAT,4.33
2,CCGAGTAGGTTACGAGGGGGCATTTAGTGCGAAT,4.52
3,TCGAGTAGGTTACGGGGGGATTCAGGGATGAAGA,3.86
4,CTGAGTAGGTTACGAGGGGGCATTCAGTGCGAAT,4.54
5,CTATGTAGGTTAAGGGGGTCATACAGTTTGAAAG,5.63
6,CTATGTAGGTTAAGGGGGTCTTTCAGTTTGAAAG,2.15
7,CCGAGTAGGTTACGAGGGGGCAATCAGTGCGAAT,4.26
8,CCGAGTAGGTTACCAGGGGGCATTCAGTGCGAAT,4.73
9,TCGAGTCGGTTACGGGGGCATTCAGGGATGAAGA,2.5
10,TCGAGTAGGTTACGGGGACATTCAGGGATGAAGA,0.696
11,CTATGTAGGTTAAGGGGGTCATTCCGTTTGAAAG,5.52
12,CTATGTAGGTTGAGGGGGTCATTCAGTTTGAAAG,5.67
13,CCGAGTGGGTTACGAGGGGGCATTCAGTGCGAAT,4.8
14,CCGAGTAGGTTATGAGGGGGCATTCAGTGCGAAT,4.85
15,CCGAGTAGGTAACGAGGGGGCATTCAGTGCGAAT,3.42
16,CCGGGTAGGTTACGAGGGGGCATTCAGTGCGAAT,5
17,CCGAGTAGCTTACGAGGGGGCATTCAGTGCGAAT,2.64
18,CTATGAAGGTTAAGGGGGTCATTCAGTTTGAAAG,6.22
19,CCGAGTAGGTTACGAGGAGGCATTCAGTGCGAAT,0.196
20,CTCTGTAGGTTAAGGGGGTCATTCAGTTTGAAAG,6.17
21,CTATGGAGGTTAAGGGGGTCATTCAGTTTGAAAG,6.58
22,TCGAGTAGGTTACGGGGGCATTCACGGATGAAGA,3.21
